In PubChem BioAssay (NCI):
Compounds without any hit were thinned out: in the full panel of roughly 83,000, 20% have a hit.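 Growth was measured after 48 h exposure to one concentration of compound in 96-well plates. Values under 10 count as active.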 Values without a mark were called inactive. Calls of active or inactive are those of the source.

Each compound was assayed on ACHN renal (assay: NCI-60 one-dose screen, 48 h (100 = growth as untreated, 0 = no growth, -100 = all killed)). Conditions: 10 µM unless noted.

Row | SMILES | growth
1 | COc1ccc(C/C(=C(\C)c2ccc(OCCN3CCCC3)cc2)c2ccc(OCCN3CCCC3)cc2)cc1 | 54.1%
2 | CCOC(=O)Oc1c(OC)cc(C(=O)c2ccc(OC)c(O)c2OC)cc1OC | 38.5%
3 | CCCCOc1ccc(/C(C)=N/Nc2cc(C)nc3ccc(Br)cc23)cc1 | 103%
4 | O=[N+]([O-])c1cc(Br)c2cccc3c2c1CC3 | 110%
5 | CC(Oc1ccc(C(=O)O)cc1C(F)(F)F)c1ccc(Oc2ccccc2)cn1 (centres undefined) | 104%
6 | CCN1CCN(CCNc2nccc(-c3c(-c4cccc(OC)c4)nc4occn34)n2)S1(=O)=O | 84.9%
7 | Cn1c2ccccc2c2c3c(c4c5ccccc5n(C)c4c21)C(=O)OC3 | 87.3%
8 | COc1cc2c(cc1OC)C(=O)/C(=C/c1cc(C)c(O)c(C)c1)S2 | 45.3%
9 | O=C(/C=C/c1ccc(F)cc1)c1ccc(NC(=O)N2CCN(c3cc4c(cc3F)c(=O)c(C(=O)O)cn4C3CC3)CC2)cc1 | 106%
10 | O=C1c2ccc3c4c(ccc(c24)C(=O)N1CCCNCc1ccccc1Cl)C(=O)N(CCCNCc1ccccc1Cl)C3=O | -39.3% (active)
11 | Cc1cccc(NC(=O)Nc2ccc(-n3cnc4cc(-c5ccc(O)cc5)ccc43)cc2)c1 | 16.1%
12 | c1ccc(-c2cn3c(ccc4ccccc43)n2)cc1 | 79.5%
13 | COc1cc2oc(-c3cccc(C(=O)Nc4ccccc4)c3)cc(=O)c2c(O)c1OC | 58%
14 | Cc1ccc(/C=N/NC(=O)CSc2nc3ccccc3c(=O)n2Cc2ccc(S(N)(=O)=O)cc2)cc1 | 100%
